# Laboratory results as given in PubChem BioAssay (NCI).
# The panel holds about 83,000 compounds, 20% with a hit somewhere; the sample as a whole holds those more often.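 The test compound was applied at a single concentration to cells in 96-well plates for 48 hours, and percent growth was recorded.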 Unmarked numbers belong to inactive results. Active and inactive are the calls of the source.
# Test system: MOLT-4 leukemia
# Test: NCI-60 one-dose screen, 48 h (100 = growth as untreated, 0 = no growth, -100 = all killed)
# Settings: 10 µM unless noted
# Procedure: Growth inhibition of the MOLT-4 human tumor cell line is measured as a screen for anti-cancer activity. Cells are grown in 96 well plates and exposed to the test compound for 48 hours. Compounds are tested at a single concentration, which is 10^-5 M for most compounds. The reported endpoint is percent growth (GI% or GIPRCNT), where numbers from 0 - 100% represent growth inhibition, and numbers from -100% - 0 represent cell death. For example, a value of 40 represents 60% growth inhibition. A value of 0 means no net growth occurred over the course of the experiment. A value of -40 indicates 40% of cells at the beginning of the experiment died by the end of the experiment. A value of -100 means all cells are dead at the end of the experiment.
# NCI-60 Human Tumor Cell Lines Screen was performed using the standard one-dose NCI protocol, which is described in more detail at https://dtp.cancer.gov/discovery_development/nci-60/default.htm.
# Compounds with GIPRCNT values below 10 were considered active. Activity score was based on GIPRCNT using the following formula: […]
# Score is 0 for GIPRCNT values of 100 or above, 50 for GIPRCNT values of 0, and 100 for GIPRCNT values of -100.
row,SMILES,growth
1,Clc1nc(-c2ccccn2)nc2sc3c(c12)CCCCCC3,67.7%
2,O=C1CC2c3cc(-c4cc5ccccc5o4)ccc3CCN2C(=O)N1c1ccccc1 (stereo not given),64.1%
3,CCN(c1ccc(C(=O)N2CCN(c3ccccc3)CC2)cc1)S(C)(=O)=O,95.8%
4,O=C(Nc1ccccc1O)c1ccc(NS(=O)(=O)c2cccc3cccnc23)cc1,28.5%
5,CN(C)c1ccc(/C=C(\C#N)c2cc3ccccc3n2C)cc1,21.6%
6,CCOc1ccc(/C=N\N2CCCCCC2)cc1OCC,106%
7,c1ccc(-c2n(Cc3ccc4ccccc4n3)c3ccccc3[n+]2Cc2ccc3ccccc3n2)cc1,-16.9% (active)
8,COc1ccc(-c2[nH]ncc2Nc2cc(OC)c(OC)c(OC)c2)cc1,72.6%
9,CCN(CC)CCCNc1ccc(C)c2sc3ccccc3c(=O)c12,15.3%
10,COc1ccc(S(=O)(=O)c2ccc(C(N)=O)cc2)cc1NC(=O)c1[nH]c(C)c2c1CCCCC2=O,49.4%
11,C[C@H]1C(=O)C23CCC1C[C@@]21O[C@@H]2C(C)(C)C=CC(=O)C23COC1=O,102%
12,CCCOC(=O)c1ccc2c(c1)[N+](=O)C(C(=O)c1ccccc1)=C(C(F)(F)F)[N+]2=O,-63.3% (active)
13,COc1cc(/C=N/NC(=O)c2cnn3c2NC(c2ccccc2)C3)cc(OC)c1OC (stereo not given),80.5%
14,COc1ccc(S(=O)(=O)ON=C2C=C(C)C(=O)C(C)=C2)cc1,42%
15,COc1ccc2nc(-n3nc(C)cc3C)c(-n3nc(C)cc3C)nc2c1,104%
16,COc1cc(/C=C/c2cc(/C=C/c3ccc(O)c(OC)c3)n(-c3ccccc3)n2)ccc1O,-39.9% (active)
17,CCOC(=O)c1c(Cl)c2c(n1Cc1ccc(OC)cc1)-c1oncc1CCC2,72.1%
18,CC(=O)OC[C@H](O)[C@@]1(O)CC[C@H]2[C@@H]3CCC4=CC(=O)CC[C@]4(C)[C@H]3[C@@H](O)C[C@@]21C,89%
19,Cc1ccc(N(CSc2ccc(Cl)cc2)CSc2ccc(Cl)cc2)cc1,-16.3% (active)
20,COc1cc(C(F)(F)F)ccc1-c1cc(-c2ccc(F)cc2)n[nH]1,91.2%

row,SMILES,growth
1,CN1CCN(c2ccc3nc(-c4ccc5nc(-c6ccc(C(F)(F)F)cc6)[nH]c5c4)[nH]c3c2)CC1,47.2%
2,CCOC(=O)c1c(-c2cc(OC)c(OC)c(OC)c2)csc1N,92.3%
3,O=c1c2cc(F)ccc2oc2c(NCCNCCO)nc3ccccc3c12,-0.96% (active)
4,COC1(OC)C2(Cl)C=C(c3ccccc3)C1(Cl)C(Cl)=C2Cl (stereo not given),74.3%
5,CC1CCCCN1S(=O)(=O)c1ccc(CN=C=S)cc1 (stereo not given),31.1%
6,COc1cc(NC(=O)COc2ccccc2)c(C(N)=O)cc1OC,26.9%
7,O=C(N/N=C/c1ccc(F)cc1)c1[nH]c2ccc(I)cc2c1-c1ccccc1,72.5%
8,COc1nc2c(cc1S(=O)(=O)c1ccccc1)CCc1c-2cnn1-c1ccccc1,54.5%
9,O=C1CN2CCC1C/C2=C\c1ccnc2c(Cl)cccc12 (stereo not given),97.1%
10,COc1ccc(-c2cc(=O)oc3c4c(ccc23)OCN(Cc2ccc(F)cc2)C4)cc1,39.9%
11,CN1CCc2c(c3ccccc3c3ccccc23)C1,6.11% (active)
12,COc1cc(/C=N/NC(=O)c2cnn3c2NC(c2ccccc2)C3)ccc1OC1CCCC1 (stereo not given),41.6%
13,O=C1C=CC(=O)N1CCCCCCCCCCN1C(=O)C=CC1=O,18.3%
14,Cc1ccc(S(=O)(=O)N2CCc3ccc(O)c4c3C2Cc2ccc3c(c2-4)OCO3)cc1 (stereo not given),10.9%
15,OC[C@@H](O)[C@@H](O)CO,94.8%
16,Nc1nc(N)c(N=Nc2c(Br)cc(S(N)(=O)=O)cc2Br)c(N)n1,95.2%
17,COc1cccc(Nc2nc(NCCO)c3ccccc3n2)c1,48.1%
18,CC1SC(c2ccc(Cl)cc2)N(CCc2cccs2)C1=O (stereo not given),-4.19% (active)
19,O=C(O)C[C@H](O)C[C@H](O)/C=C/c1c(C2CC2)nc2ccccc2c1-c1ccc(F)cc1,110%
20,Cc1nc2cc(Nc3nc(Nc4ccc(F)cc4)nc(N4CCN(C)CC4)n3)ccc2n1Cc1ccccc1,1.11% (active)
